The whole screen tested about 50,000 compounds, of which about 800 (1.6%) showed an effect of 50% or more. The sample as a whole holds a higher share of strong results than the screen did.

The assay deals with Bcl-2-like protein 10 (Homo sapiens) (UniProt Q9HD36). Put plainly: Phenotype converters, Bcl-B/TR3 peptide binding displacement, primary biochemical FP (AID 1240).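 Further: 0% = Bcl-B with tracer peptide and DMSO and 100% = tracer peptide lacking Bcl-B.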 The conditions noted are these: GST-Bcl-B / FITC-TR3 peptide fluorescence polarization; stronger effect = higher value; compound at 3.75 mg/L. (In general: Fluorescence polarisation rises when a labelled molecule tumbles more slowly, as on binding a larger partner.)
Bcl-2-like protein 10 (Homo sapiens), sequence (Q9HD36 whole entry, looked up): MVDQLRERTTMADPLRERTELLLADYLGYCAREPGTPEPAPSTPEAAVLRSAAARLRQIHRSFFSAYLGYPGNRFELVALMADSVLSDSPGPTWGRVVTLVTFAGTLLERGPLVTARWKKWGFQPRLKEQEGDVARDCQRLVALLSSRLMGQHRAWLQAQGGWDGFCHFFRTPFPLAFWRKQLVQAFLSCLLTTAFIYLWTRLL
`O=c1/c(=C/c2ccc([N+](=O)[O-])cc2)sc2nc3ccccc3n12`: the displacement turned out to be 86.7%.
The figure for `CCOC(=O)c1c(C)n(C)c2c1cc(O)c1ccccc12` is -0.3%.
For `O=c1/c(=C\c2ccc(OS(=O)(=O)c3cccc([N+](=O)[O-])c3)cc2)sc2nc3ccccc3n12`, the displacement is -6.5%.
The result for `O=C(CSc1ccc(Cl)cc1)NCCc1ccc(F)cc1` reads -8.3%.
The result for `C=CCNCCCCOc1ccc(Br)cc1` reads 8.5%.
The figure for `CC(=O)C12CCCCC1CC1C3CC(C)[C@@]4(O)CC(O)CCC4(C)C3CCC12C` (stereo partly drawn) is 0%; for `CCOC(=O)C1=C(O)/C(=C/c2cccnc2)SC1=Nc1ccc(C)cc1` it is 14.8%; for `CCOC(=O)c1ccc(NC(=O)/C=C/c2ccc(Cl)cc2)cc1` it is 16.8%.
As for `CCOC(=O)C1=C(C)N=c2s/c(=C\c3ccc(Cl)cc3)c(=O)n2C1c1ccc2c(c1)OCO2` (stereo not drawn), the displacement came to 121%.
The figure for `COc1ccccc1/C=C1\C=C(c2ccc(Cl)cc2)OC1=O` is 9.6%.
Regarding `O=S1(=O)CCC(NC(=S)SCCOc2ccccc2OCCO)C1` (stereo not drawn), the displacement is 6.3%.
For the molecule `O=C1NC(=S)N/C1=C/c1ccc(-c2cccc(Br)c2)o1`, the displacement is 15.5%.
The result for `CC1=NN(C(=O)c2ccc([N+](=O)[O-])cc2)C(O)(C(F)(F)F)C1` (stereo not drawn) reads 6.8%; that for `CN1CCN(c2ccc3c4c(cccc24)C(=O)N(CCO)C3=O)CC1`, 155%.
For `O=C1CC(N2CCN(Cc3ccccc3)CC2)C(=O)N1c1ccc(Cl)c(Cl)c1` (stereo not drawn), the displacement was 1.7%.
The result for `COc1ccc(CCN2C(=O)/C(=C\c3ccc(C(C)C)cc3)SC2=S)cc1OC` reads -0.4%; that for `O=C(COc1ccc([N+](=O)[O-])cc1)Nc1ccccn1`, -10.4%.
The figure for `Cc1cccn2c(=O)c(/C=C3\SC(=S)N(C(C)c4ccccc4)C3=O)c(NCCCn3ccnc3)nc12` (stereo not drawn) is 8.8%; for `CC(C)(C)C1(O)CC(c2ccccc2)=NO1` (stereo not drawn) it is 18.6%; for `COc1ccc(-c2cc(C(F)(F)F)n3nc(C(=O)NCCN4CCOCC4)c(Cl)c3n2)cc1` it is -10.2%.
The result for `COc1ccc(C2=NC(=Cc3cccc4ccccc34)C(=O)O2)cc1` reads 108%; that for `CS(=O)(=O)N(CC(=O)O)c1ccc(F)cc1`, 6.7%; that for `O=C(CCN1C(=O)/C(=C\c2cccs2)SC1=S)Nc1nccs1`, 120%.
Regarding `COc1ccccc1C(=O)Nc1ccc2oc(-c3cccc(C)c3)nc2c1`, the displacement is 1.6%.
The result for `C=CCn1c(=S)[nH]c2sc3c(c2c1=O)CCc1ccccc1-3` reads -4.7%; that for `Cc1cc(C=C2C(=O)c3ccccc3C2=O)c(C)n1-c1cccc([N+](=O)[O-])c1`, 11.8%.
Turning to `CC1=CC(=O)C=C/C1=N\OS(=O)(=O)c1ccccc1`, the displacement was found to be 25.4%.
The result for `CCOc1ccc(NC(=O)/C=C/c2ccc(Cl)cc2)cc1` reads 10.1%.

For the origin of these results see PubChem BioAssay AID1240 (Sanford-Burnham Center for Chemical Genomics, 2008).
